Reference: PubChem BioAssay AID1159580 (chemical genetic matrix, 2015)
Screen size: about 5,500 compounds; about 2,000 (36%) were called active. Inconclusive results (about 18%) are left out. Rule as the data show it: active = normalized growth mostly below about 0.91 (no sharp cut-off); inconclusive = no clear call, values can overlap the other calls; inactive = mostly above about 0.92. The list shows a part of the results.

Experiment: chemical genetic growth profiling, strain panel (AID 1159580);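 also: tested at 20 µM; growth read once vehicle control cultures reached saturation at 30 °C; 1 = growth at the plate median or of vehicle wells; lower values mean less growth of the strain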
Conditions: growth OD
[1] = S. cerevisiae deletion strains, locus YHR030C, strain SLT2, stronger effect = lower value

Measured: normalized growth

O=C(O)C1=C(CSc2nnnn2CS(=O)(=O)O)CS[C@@H]2C(NC(=O)[C@H](O)c3ccccc3)C(=O)N12 (stereo partly drawn)
inactive: S. cerevisiae deletion strains, locus YAL021C, strain ccr4, stronger effect = lower value 0.955 | S. cerevisiae deletion strains, locus YAL026C, strain drs2, stronger effect = lower value 0.965 | S. cerevisiae deletion strains, locus YAL030W, strain snc1, stronger effect = lower value 0.993 | S. cerevisiae deletion strains, locus YBL061C, strain skt5, stronger effect = lower value 0.989 | S. cerevisiae deletion strains, locus YBR009C, strain hhf1, stronger effect = lower value 0.993 | S. cerevisiae deletion strains, locus YBR023C, strain chs3, stronger effect = lower value 0.988 | S. cerevisiae deletion strains, locus YBR171W, strain sec66, stronger effect = lower value 0.978 | S. cerevisiae deletion strains, locus YBR231C, strain swc5, stronger effect = lower value 0.987 | S. cerevisiae deletion strains, locus YBR279W, strain paf1, stronger effect = lower value 0.99 | S. cerevisiae deletion strains, locus YCL011C, strain gbp2, stronger effect = lower value 0.963 | S. cerevisiae deletion strains, locus YCL016C, strain dcc1, stronger effect = lower value 0.987 | S. cerevisiae deletion strains, locus YCL061C, strain MRC1, stronger effect = lower value 0.971 | S. cerevisiae deletion strains, locus YCL069W, strain vba3, stronger effect = lower value 0.978 | S. cerevisiae deletion strains, locus YCR088W, strain abp1, stronger effect = lower value 0.968 | S. cerevisiae deletion strains, locus YDL005C, strain med2, stronger effect = lower value 0.98 | S. cerevisiae deletion strains, locus YDL040C, strain nat1, stronger effect = lower value 0.989 | S. cerevisiae deletion strains, locus YDR001C, strain nth1, stronger effect = lower value 0.978 | S. cerevisiae deletion strains, locus YDR069C, strain doa4, stronger effect = lower value 0.982 | S. cerevisiae deletion strains, locus YDR137W, strain rgp1, stronger effect = lower value 0.928 | S. cerevisiae deletion strains, locus YDR159W, strain sac3, stronger effect = lower value 0.966 | S. cerevisiae deletion strains, locus YDR195W, strain ref2 0.971 | S. cerevisiae deletion strains, locus YDR297W, strain sur2, stronger effect = lower value 0.985 | S. cerevisiae deletion strains, locus YDR334W, strain swr1, stronger effect = lower value 0.95 | S. cerevisiae deletion strains, locus YDR335W, strain msn5, stronger effect = lower value 0.963 | S. cerevisiae deletion strains, locus YDR392W, strain spt3, stronger effect = lower value 0.956 | S. cerevisiae deletion strains, locus YEL003W, strain gim4, stronger effect = lower value 0.969 | S. cerevisiae deletion strains, locus YEL037C, strain rad23, stronger effect = lower value 0.963 | S. cerevisiae deletion strains, locus YEL061C, strain CIN8 (second series), stronger effect = lower value 0.972 | S. cerevisiae deletion strains, locus YER015W, strain faa2, stronger effect = lower value 0.986 | S. cerevisiae deletion strains, locus YER016W, strain bim1, stronger effect = lower value 0.978 | S. cerevisiae deletion strains, locus YER111C, strain swi4, stronger effect = lower value 0.981 | S. cerevisiae deletion strains, locus YER155C, strain BEM2 (second series), stronger effect = lower value 0.989 | S. cerevisiae deletion strains, locus YFR010W, strain ubp6, stronger effect = lower value 0.964 | S. cerevisiae deletion strains, locus YGL167C, strain pmr1, stronger effect = lower value 0.987 | S. cerevisiae deletion strains, locus YGL173C, strain kem1, stronger effect = lower value 0.983 | S. cerevisiae deletion strains, locus YGL227W, strain vid30, stronger effect = lower value 0.994 | S. cerevisiae deletion strains, locus YGL240W, strain doc1, stronger effect = lower value 1.01 | S. cerevisiae deletion strains, locus YGL253W, strain hxk2, stronger effect = lower value 0.991 | S. cerevisiae deletion strains, locus YHR013C, strain ard1, stronger effect = lower value 0.963 | S. cerevisiae deletion strains, locus YHR027C, strain rpn1, stronger effect = lower value 0.975 | [1] 1 | S. cerevisiae deletion strains, locus YHR079C, strain IRE1, stronger effect = lower value 1.03 | S. cerevisiae deletion strains, locus YHR142W, strain chs7, stronger effect = lower value 0.948 | S. cerevisiae deletion strains, locus YJL092W, strain hpr5, stronger effect = lower value 0.97 | S. cerevisiae deletion strains, locus YJL095W, strain BCK1 (second series), stronger effect = lower value 0.994 | S. cerevisiae deletion strains, locus YJL095W, strain BCK1, stronger effect = lower value 1.01 | S. cerevisiae deletion strains, locus YJL115W, strain asf1, stronger effect = lower value 0.968 | S. cerevisiae deletion strains, locus YJL129C, strain trk1, stronger effect = lower value 0.961 | S. cerevisiae deletion strains, locus YJL154C, strain vps35, stronger effect = lower value 0.989 | S. cerevisiae deletion strains, locus YJL164C, strain tpk1, stronger effect = lower value 0.982 | S. cerevisiae deletion strains, locus YJL166W, strain qcr8, stronger effect = lower value 0.99 | S. cerevisiae deletion strains, locus YJL187C, strain SWE1, stronger effect = lower value 0.991 | S. cerevisiae deletion strains, locus YJR066W, strain TOR1, stronger effect = lower value 0.945 | S. cerevisiae deletion strains, locus YKL160W, strain elf1, stronger effect = lower value 0.974 | S. cerevisiae deletion strains, locus YKR026C, strain gcn3, stronger effect = lower value 0.972 | S. cerevisiae deletion strains, locus YKR091W, strain srl3, stronger effect = lower value 0.989 | S. cerevisiae deletion strains, locus YLL001W, strain dnm1, stronger effect = lower value 0.965 | S. cerevisiae deletion strains, locus YLL026W, stronger effect = lower value 0.991 | S. cerevisiae deletion strains, locus YLL041C, strain sdh2, stronger effect = lower value 0.982 | S. cerevisiae deletion strains, locus YLR027C, strain aat2, stronger effect = lower value 0.984 | S. cerevisiae deletion strains, locus YLR113W, strain HOG1, stronger effect = lower value 1.04 | S. cerevisiae deletion strains, locus YLR221C, strain rsa3, stronger effect = lower value 0.975 | S. cerevisiae deletion strains, locus YLR258W, strain gsy2, stronger effect = lower value 0.995 | S. cerevisiae deletion strains, locus YLR262C, strain YPT6 (second series), stronger effect = lower value 0.98 | S. cerevisiae deletion strains, locus YLR320W, strain mms22, stronger effect = lower value 0.995 | S. cerevisiae deletion strains, locus YLR342W, strain FKS1, stronger effect = lower value 0.982 | S. cerevisiae deletion strains, locus YLR357W, strain rsc2, stronger effect = lower value 1 | S. cerevisiae deletion strains, locus YLR370C, strain arc18, stronger effect = lower value 0.971 | S. cerevisiae deletion strains, locus YLR384C, strain iki3, stronger effect = lower value 0.987 | S. cerevisiae deletion strains, locus YML120C, strain ndi1, stronger effect = lower value 0.958 | S. cerevisiae deletion strains, locus YMR058W, strain fet3, stronger effect = lower value 0.97 | S. cerevisiae deletion strains, locus YMR125W, strain sto1, stronger effect = lower value 0.993 | S. cerevisiae deletion strains, locus YMR129W, stronger effect = lower value 0.975 | S. cerevisiae deletion strains, locus YMR205C, strain PFK2, stronger effect = lower value 1.01 | S. cerevisiae deletion strains, locus YMR231W, strain pep5, stronger effect = lower value 0.984 | S. cerevisiae deletion strains, locus YNL071W, strain lat1, stronger effect = lower value 0.992 | S. cerevisiae deletion strains, locus YNL183C, strain NPR1, stronger effect = lower value 0.952 | S. cerevisiae deletion strains, locus YNL209W, strain ssb2, stronger effect = lower value 0.982 | S. cerevisiae deletion strains, locus YNL248C, strain rpa49, stronger effect = lower value 0.947 | S. cerevisiae deletion strains, locus YNL322C, strain KRE1 (second series), stronger effect = lower value 0.977 | S. cerevisiae deletion strains, locus YNR049C, strain mso1, stronger effect = lower value 0.983 | S. cerevisiae deletion strains, locus YOR001W, strain rrp6, stronger effect = lower value 0.942 | S. cerevisiae deletion strains, locus YOR070C, strain gyp1, stronger effect = lower value 0.993 | S. cerevisiae deletion strains, locus YOR080W, strain dia2, stronger effect = lower value 0.981 | S. cerevisiae deletion strains, locus YOR083W, strain WHI5, stronger effect = lower value 0.972 | S. cerevisiae deletion strains, locus YOR106W, strain vam3, stronger effect = lower value 0.971 | S. cerevisiae deletion strains, locus YOR231W, strain MKK1, stronger effect = lower value 1.01 | S. cerevisiae deletion strains, locus YOR265W, strain rbl2, stronger effect = lower value 0.991 | S. cerevisiae deletion strains, locus YOR270C, strain vph1, stronger effect = lower value 0.964 | S. cerevisiae deletion strains, locus YOR290C, strain snf2, stronger effect = lower value 0.979 | S. cerevisiae deletion strains, locus YPL051W, strain arl3, stronger effect = lower value 0.998 | S. cerevisiae deletion strains, locus YPL078C, strain atp4, stronger effect = lower value 0.966 | S. cerevisiae deletion strains, locus YPL106C, strain sse1, stronger effect = lower value 0.961 | S. cerevisiae deletion strains, locus YPL240C, strain hsp82, stronger effect = lower value 0.971 | S. cerevisiae deletion strains, locus YPL256C, strain CLN2, stronger effect = lower value 1.04

Cc1c(C)c(C)c(S(=O)(=O)Nc2ccccc2N)c(C)c1C
inactive: S. cerevisiae deletion strains, locus YAL013W, strain DEP1, stronger effect = lower value 1.01 | S. cerevisiae deletion strains, locus YBR229C, strain ROT2, stronger effect = lower value 0.993 | S. cerevisiae deletion strains, locus YDL101C, strain DUN1, stronger effect = lower value 1.04 | S. cerevisiae deletion strains, locus YDR150W, strain NUM1, stronger effect = lower value 1.02 | S. cerevisiae deletion strains, locus YEL061C, strain CIN8, stronger effect = lower value 0.959 | S. cerevisiae deletion strains, locus YGR078C, strain PAC10, stronger effect = lower value 1.01 | [1] 1.01 | S. cerevisiae deletion strains, locus YHR087W, strain rtc3, stronger effect = lower value 0.989 | S. cerevisiae deletion strains, locus YJR043C, strain POL32, stronger effect = lower value 1.03 | S. cerevisiae deletion strains, locus YJR075W, strain HOC1, stronger effect = lower value 1.01 | S. cerevisiae deletion strains, locus YKL190W, strain CNB1, stronger effect = lower value 0.994 | S. cerevisiae deletion strains, locus YLR039C, strain RIC1, stronger effect = lower value 0.988 | S. cerevisiae deletion strains, locus YLR058C, strain SHM2 (second series), stronger effect = lower value 0.975 | S. cerevisiae deletion strains, locus YLR085C, strain ARP6, stronger effect = lower value 0.988 | S. cerevisiae deletion strains, locus YLR262C, strain YPT6, stronger effect = lower value 0.981 | S. cerevisiae deletion strains, locus YML094W, strain GIM5, stronger effect = lower value 1 | S. cerevisiae deletion strains, locus YMR219W, strain ESC1, stronger effect = lower value 0.999 | S. cerevisiae deletion strains, locus YMR263W, strain SAP30, stronger effect = lower value 1.01 | S. cerevisiae deletion strains, locus YNL128W, strain TEP1, stronger effect = lower value 0.978 | S. cerevisiae deletion strains, locus YNL153C, strain GIM3, stronger effect = lower value 1.04 | S. cerevisiae deletion strains, locus YNL298W, strain CLA4 (second series), stronger effect = lower value 0.982 | S. cerevisiae deletion strains, locus YNL322C, strain KRE1, stronger effect = lower value 0.996 | S. cerevisiae deletion strains, locus YNR030W, strain Alg12, stronger effect = lower value 0.966 | S. cerevisiae deletion strains, locus YOL006C, strain TOP1, stronger effect = lower value 1.02 | S. cerevisiae deletion strains, locus YPL055C, strain LGE1, stronger effect = lower value 0.991 | S. cerevisiae deletion strains, locus YPL241C, strain CIN2, stronger effect = lower value 0.974 | S. cerevisiae deletion strains, locus YPR135W, strain CTF4, stronger effect = lower value 1.06 | S. cerevisiae strains, strain wild type, stronger effect = lower value 0.975
